Experimental data as given in PubChem BioAssay AID1159580 (chemical genetic matrix, 2015).
Where “and” joins values, the source holds several entries; their conditions need not be identical. Equal values may be shown once. Among all 5,500 compounds or so, about 2,000 (36%) were called active. About 18% were inconclusive and are not listed. Cut-off read from the data, not from the text of the source: active = normalized growth mostly below about 0.91 (no sharp cut-off); inconclusive = no clear call, values can overlap the other calls; inactive = mostly above about 0.92. The list shows a part of the results.

Test: chemical genetic growth profiling, strain panel (AID 1159580);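 note: tested at 20 µM; growth read once vehicle control cultures reached saturation at 30 °C; 1 = growth at the plate median or of vehicle wells; lower values mean less growth of the strain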
Conditions: S. cerevisiae deletion strains, growth OD

Measured: normalized growth

COP(=S)(OC)Oc1ccc([N+](=O)[O-])cc1
inactive: locus YAL013W, strain DEP1, stronger effect = lower value 1.03 | locus YAL021C, strain ccr4, stronger effect = lower value 1.01 | locus YAL026C, strain drs2, stronger effect = lower value 0.995 | locus YAL030W, strain snc1, stronger effect = lower value 1 | locus YBL061C, strain skt5, stronger effect = lower value 1 | locus YBR009C, strain hhf1, stronger effect = lower value 0.995 | locus YBR021W, strain FUR4, stronger effect = lower value 1.01 | locus YBR023C, strain chs3, stronger effect = lower value 0.994 | locus YBR171W, strain sec66, stronger effect = lower value 0.994 | locus YBR229C, strain ROT2, stronger effect = lower value 0.96 | locus YBR231C, strain swc5, stronger effect = lower value 0.988 | locus YBR279W, strain paf1, stronger effect = lower value 1 | locus YCL011C, strain gbp2, stronger effect = lower value 0.992 | locus YCL016C, strain dcc1, stronger effect = lower value 0.99 | locus YCL029C, strain bik1, stronger effect = lower value 0.975 | locus YCL061C, strain MRC1, stronger effect = lower value 0.991 | locus YCL069W, strain vba3, stronger effect = lower value 0.996 | locus YCR088W, strain abp1, stronger effect = lower value 0.99 | locus YDL005C, strain med2, stronger effect = lower value 0.991 | locus YDL035C, strain GPR1, stronger effect = lower value 0.988 | locus YDL040C, strain nat1, stronger effect = lower value 0.993 | locus YDL074C, strain BRE1, stronger effect = lower value 0.949 | locus YDL101C, strain DUN1, stronger effect = lower value 0.973 | locus YDL134C, strain PPH21, stronger effect = lower value 0.988 | locus YDL185W, strain tfp1, stronger effect = lower value 0.958 | locus YDL192W, strain arf1, stronger effect = lower value 0.972 | locus YDR001C, strain nth1, stronger effect = lower value 1 | locus YDR069C, strain doa4, stronger effect = lower value 0.956 | locus YDR101C, strain arx1, stronger effect = lower value 0.984 | locus YDR137W, strain rgp1, stronger effect = lower value 0.885 | locus YDR150W, strain NUM1, stronger effect = lower value 0.975 | locus YDR159W, strain sac3, stronger effect = lower value 0.981 | locus YDR162C, strain NBP2, stronger effect = lower value 0.978 | locus YDR195W, strain ref2 1 | locus YDR297W, strain sur2, stronger effect = lower value 0.996 | locus YDR318W, strain mcm21, stronger effect = lower value 0.98 | locus YDR334W, strain swr1, stronger effect = lower value 0.998 | locus YDR335W, strain msn5, stronger effect = lower value 1.01 | locus YDR388W, stronger effect = lower value 0.983 | locus YDR392W, strain spt3, stronger effect = lower value 0.922 | locus YDR502C, strain sam2, stronger effect = lower value 0.971 | locus YEL003W, strain gim4, stronger effect = lower value 0.996 | locus YEL037C, strain rad23, stronger effect = lower value 0.999 | locus YEL061C, strain CIN8 (second series), stronger effect = lower value 1 | locus YEL061C, strain CIN8, stronger effect = lower value 0.976 | locus YER015W, strain faa2, stronger effect = lower value 0.996 | locus YER016W, strain bim1, stronger effect = lower value 0.997 | locus YER110C, stronger effect = lower value 0.963 | locus YER111C, strain swi4, stronger effect = lower value 1 | locus YER155C, strain BEM2 (second series), stronger effect = lower value 0.94 | locus YER155C, strain BEM2, stronger effect = lower value 1.01 | locus YER167W, strain BCK2, stronger effect = lower value 0.979 | locus YFR010W, strain ubp6, stronger effect = lower value 0.999 | locus YGL078C, strain dbp3, stronger effect = lower value 0.985 | locus YGL086W, strain mad1, stronger effect = lower value 0.994 | locus YGL167C, strain pmr1, stronger effect = lower value 0.992 | locus YGL173C, strain kem1, stronger effect = lower value 0.99 | locus YGL227W, strain vid30, stronger effect = lower value 0.993 | locus YGL240W, strain doc1, stronger effect = lower value 0.987 | locus YGL248W, strain PDE1, stronger effect = lower value 0.966 | locus YGL253W, strain hxk2, stronger effect = lower value 0.999 | locus YGR078C, strain PAC10, stronger effect = lower value 0.989 | locus YGR135W, strain pre9, stronger effect = lower value 0.976 | locus YGR229C, strain SMI1, stronger effect = lower value 0.99 | locus YGR252W, strain gcn5, stronger effect = lower value 0.968 | locus YHR013C, strain ard1, stronger effect = lower value 1.02 | locus YHR027C, strain rpn1, stronger effect = lower value 0.987 | locus YHR030C, strain SLT2, stronger effect = lower value 0.998 and 0.993 | locus YHR079C, strain IRE1 (second series), stronger effect = lower value 0.984 | locus YHR079C, strain IRE1, stronger effect = lower value 0.988 | locus YHR094C, strain hxt1, stronger effect = lower value 0.987 | locus YHR129C, strain ARP1, stronger effect = lower value 0.978 | locus YHR142W, strain chs7, stronger effect = lower value 0.965 | locus YHR200W, strain rpn10, stronger effect = lower value 0.987 | locus YIL066C, strain RNR3, stronger effect = lower value 0.967 | locus YIL073C, strain SPO22, stronger effect = lower value 0.993 | locus YIL125W, strain kgd1, stronger effect = lower value 0.971 | locus YIR030C, strain dcg1, stronger effect = lower value 0.98 | locus YJL092W, strain hpr5, stronger effect = lower value 0.996 | locus YJL095W, strain BCK1 (second series), stronger effect = lower value 0.993 | locus YJL095W, strain BCK1, stronger effect = lower value 0.974 and 1.01 | locus YJL115W, strain asf1, stronger effect = lower value 0.986 | locus YJL129C, strain trk1, stronger effect = lower value 0.988 | locus YJL134W, strain LCB3, stronger effect = lower value 0.984 | locus YJL154C, strain vps35, stronger effect = lower value 1 | locus YJL164C, strain tpk1, stronger effect = lower value 0.99 | locus YJL166W, strain qcr8, stronger effect = lower value 0.983 | locus YJL168C, strain set2, stronger effect = lower value 0.982 | locus YJL187C, strain SWE1 (second series), stronger effect = lower value 0.983 | locus YJL187C, strain SWE1, stronger effect = lower value 1.02 | locus YJR043C, strain POL32, stronger effect = lower value 0.983 | locus YJR066W, strain TOR1, stronger effect = lower value 0.953
